Rows were chosen to be rich in hits. Some 1.5% of all compounds tested hit in one or more screens of this group.
eIF4E-4G inh: eIF4E–eIF4G protein interaction inhibitors, primary screen, biochemical, uHTS, TR-FRET, eIF4GI fragment | Eukaryotic translation initiation factor 4E (Mus musculus) + Eukaryotic translation … | TR-FRET eIF4E-eIF4GI(517-606) binding, 2 h | 220,000 tested, 0.37% active | AID 782, 2007 | inhibition, % at 21.7 µM;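 active = inhibition above about 30%, limit read from the data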;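 also: 0% = full FRET control wells and 100% = background wells lacking eIF4GI fragment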
Target sequence (P63073 whole entry, looked up, the tested form may be a part): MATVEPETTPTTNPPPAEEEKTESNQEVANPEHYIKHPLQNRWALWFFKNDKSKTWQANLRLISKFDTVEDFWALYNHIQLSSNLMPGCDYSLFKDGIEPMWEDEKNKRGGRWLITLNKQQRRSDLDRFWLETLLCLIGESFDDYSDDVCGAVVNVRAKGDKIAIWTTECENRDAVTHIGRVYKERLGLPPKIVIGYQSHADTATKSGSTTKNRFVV
Target sequence (Q04637 whole entry, looked up, the tested form may be a part): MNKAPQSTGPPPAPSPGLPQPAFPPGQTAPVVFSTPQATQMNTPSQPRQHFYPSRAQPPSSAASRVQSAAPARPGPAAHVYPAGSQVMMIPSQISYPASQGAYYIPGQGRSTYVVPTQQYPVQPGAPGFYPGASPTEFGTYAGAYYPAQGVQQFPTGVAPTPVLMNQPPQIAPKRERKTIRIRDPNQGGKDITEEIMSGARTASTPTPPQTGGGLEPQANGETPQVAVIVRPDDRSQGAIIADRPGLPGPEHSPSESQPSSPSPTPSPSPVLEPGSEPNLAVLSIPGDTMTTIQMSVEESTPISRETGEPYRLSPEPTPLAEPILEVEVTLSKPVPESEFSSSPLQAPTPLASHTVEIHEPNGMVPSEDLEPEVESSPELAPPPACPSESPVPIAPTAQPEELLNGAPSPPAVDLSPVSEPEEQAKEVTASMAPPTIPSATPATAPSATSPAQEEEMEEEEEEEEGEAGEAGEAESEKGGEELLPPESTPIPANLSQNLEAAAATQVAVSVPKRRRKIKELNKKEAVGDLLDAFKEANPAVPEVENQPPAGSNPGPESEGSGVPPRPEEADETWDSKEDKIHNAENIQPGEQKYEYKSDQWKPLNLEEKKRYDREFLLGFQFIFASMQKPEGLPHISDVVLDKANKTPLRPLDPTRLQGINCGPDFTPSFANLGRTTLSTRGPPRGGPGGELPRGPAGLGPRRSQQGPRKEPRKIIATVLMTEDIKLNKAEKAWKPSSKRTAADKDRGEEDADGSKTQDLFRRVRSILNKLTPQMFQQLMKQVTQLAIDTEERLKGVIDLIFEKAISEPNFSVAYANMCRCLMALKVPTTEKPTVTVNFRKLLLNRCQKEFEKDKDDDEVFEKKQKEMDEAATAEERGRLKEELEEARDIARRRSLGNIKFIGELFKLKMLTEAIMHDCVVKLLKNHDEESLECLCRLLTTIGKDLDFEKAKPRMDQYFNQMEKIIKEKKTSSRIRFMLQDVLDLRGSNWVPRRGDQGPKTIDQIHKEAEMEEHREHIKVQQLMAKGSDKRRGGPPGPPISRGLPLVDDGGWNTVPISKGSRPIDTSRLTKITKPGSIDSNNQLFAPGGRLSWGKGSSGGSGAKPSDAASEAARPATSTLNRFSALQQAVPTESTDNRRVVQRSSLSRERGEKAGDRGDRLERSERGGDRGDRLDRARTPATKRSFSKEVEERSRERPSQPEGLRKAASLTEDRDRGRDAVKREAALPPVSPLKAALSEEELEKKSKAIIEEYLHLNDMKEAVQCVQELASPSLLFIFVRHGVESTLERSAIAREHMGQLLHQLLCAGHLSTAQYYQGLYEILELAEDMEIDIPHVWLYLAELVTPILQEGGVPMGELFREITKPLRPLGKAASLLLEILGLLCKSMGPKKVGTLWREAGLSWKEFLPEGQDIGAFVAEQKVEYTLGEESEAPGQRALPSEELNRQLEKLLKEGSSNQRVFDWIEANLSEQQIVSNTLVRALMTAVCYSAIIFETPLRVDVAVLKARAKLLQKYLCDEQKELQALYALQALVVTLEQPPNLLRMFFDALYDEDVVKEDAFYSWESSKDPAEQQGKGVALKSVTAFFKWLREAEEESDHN
PABP1 MLLE inh: inhibitors of PABP1 MLLE–PAM2 peptide binding, primary screen, biochemical, fluorescence polarization, FITC-PAM2, GST-MLLE; 360,000 tested, 0.36% active; inhibition, % at 20 µM; Polyadenylate-binding protein 1 (Homo sapiens), P11940; AID 588489, 2011; in the data active = inhibition above about 35%, passing the limit was not always enough;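 also: plate controls were DMSO wells with GST-MLLE for no effect and wells lacking GST-MLLE protein for full effect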
eIF4H inh: human eIF4H binding inhibitors, primary screen, translation initiation inhibitor project, biochemical, uHTS, fluorescence polarization. inhibition, % at 35 µM. 290,000 tested, 0.94% active. AID 2012, 2009. eIF4H fluorescence polarization binding assay;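 also: calls also rest on retests at 20 µM and on dose response follow-up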
PABP polyA inh: PABP poly(A) RNA binding inhibitors, primary screen, biochemical, fluorescence polarization, uHTS; Polyadenylate-binding protein 1 (Homo sapiens), P11940; calls only at 35 µM; 290,000 tested, 1% active;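 also: calls also rest on retests at 20 µM and on dose response follow-up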
* hit, by the source's call; i = inactive; ? = inconclusive; nt = not tested or not shown; + = active, no number; ! = not confirmed by another sample; [ ] = dose if it differs, or a comment. Unless noted, no rule for the calls is given here.

SMILES	eIF4E-4G inh	PABP1 MLLE inh	eIF4H inh	PABP polyA inh
Cc1ccc(C)c(S(=O)(=O)C(C#N)c2nc3ccccc3nc2N2CC(C)OC(C)C2)c1 (configuration not stated)	8.1	3.1	77.8*	+
Nc1ccn([C@@H]2O[C@H](C(=O)Nc3cc(C(F)(F)F)cc(C(F)(F)F)c3)[C@@H](O)[C@H]2O)c(=O)n1	nt	-7.4	nt	nt
C(=C\c1ccccc1)/CN1CCN(C(c2cc3ccccc3o2)c2nnnn2C2CCCCC2)CC1 (configuration not stated)	nt	-1.4	nt	nt
Cc1ccc(O)c(NC(=S)NC(=O)/C=C/c2ccccc2)c1	nt	41.0*	7.0	i
COc1ccc(CCNC(=O)c2ccc3nc(-c4ccco4)c(-c4ccco4)nc3c2)cc1OC	13.8	38.1*	106.0*	+
O=C(CSc1nc2c(c(=O)n1-c1ccc(F)cc1)SCC2)NCc1ccco1	-0.7	44.7*	2.2	i
COc1ccc(/C=C(/CC(=O)NCc2ccc(Cl)cc2)c2nc3ccccc3s2)cc1	-0.7	-9.4	+	i
C[C@@H]1CN([C@H](C)CO)S(=O)(=O)c2ccc(Br)cc2O[C@H]1CN(C)C(=O)C1CCCCC1	nt	18.0	nt	nt
Cc1nc2cc(-c3ccsc3-n3c(C)ccc3C)[nH]n2c(=O)c1Cl	0.7	4.5	85.0*	+
CC(C)=CCC[C@H](C)C[C@@H]1CC2=C(C(=O)OC(C)(C)O2)[C@H](c2ccc(F)cc2)O1	nt	-8.6	nt	nt
COc1cc(Cl)ccc1OC1(C)CCN(Cc2cccn2-c2nccs2)C1 (configuration not stated)	nt	1.4	nt	nt
Cc1cc2cc(CN(Cc3cccs3)C(=S)NCC3CCCO3)c(=O)[nH]c2cc1C (configuration not stated)	-4.7	-118.7	-10.5	i
C(=Nc1cccc2c(N=Cc3ccco3)cccc12)c1ccco1	9.1	66.7*	?	i
O=C(COC(=O)c1ccccc1)NCc1ccco1	3.9	-5.8	75.8*	+
CC[n+]1ccc(C)c2cc(S(=O)C(F)(F)F)ccc21 (configuration not stated)	-6.9	19.9	?	+
CCOc1cccc(OCCCCn2ccnc2)c1	36.4*	0.8	-8.0	i
Cc1ccccc1Cn1c(C)cc(C)c(C#N)c1=O	2.4	-2.6	+	+
COCCn1c(=N)c(C(=O)NCc2ccco2)cc2c(=O)n3ccccc3nc21	nt	29.4	112.8*	+
CCc1nc2ccc(C(=O)NCCNC(C)=O)cn2c1N(CCC(C)C)CCN(C)C	nt	5.6	nt	nt
O=C(O)CCCC(=O)Nc1ccc(N2CCCC2)cc1	-0.8	12.6	69.1*	i
Cc1cccn2c(=O)c3cc(C(N)=S)c(=N)n(CCCN4CCOCC4)c3nc12	3.2	19.4	74.8*	+
COc1cccc(CN2CCN(C(=O)CC(C)C)CC2)c1	1.7	-10.8	-12.5	i
C/C(CC(=O)Nc1cc(C)ccn1)=N\NC(=O)c1ccccc1C	-0.4	-2.2	66.7	+
COc1ccc(Cn2c3ccc(OC)cc3c3nc4ccccc4nc32)cc1	-5.1	137.3	?	i
Cc1[nH]n(-c2ccccc2)c(=O)c1C=Nc1ccc2[nH]c(=O)[nH]c2c1	-0.1	7.8	7.7	i
SMILES	eIF4E-4G inh	PABP1 MLLE inh	eIF4H inh	PABP polyA inh
CSC1=C(C#N)C(=O)NC(c2ccccc2O)S1 (configuration not stated)	-4.1	30.6	0.9	i
Cc1oc2ccc(O)cc2c1C(=O)c1ccc(Cl)cc1	-1.9	-2.3	-8.1	i
CC(C)CC(=O)N1CCN(Cc2cccc(F)c2)CC1	72.5*	0.6	-2.7	i
COc1ccc(-c2nc3cc(C)c(Br)c(C)n3c2Cc2cccc(F)c2)cc1OC	nt	-5.7	nt	nt
COc1cc(OC)c(C2Nc3cccc4cccc(c34)N2)c(OC)c1	nt	18.6	70.2*	+
CC(=O)NCCCNC(=S)NCCCN(Cc1ccc(Cl)cc1)c1ccc(Br)cn1	nt	-38.3	nt	nt
CCOc1cc(C(=S)N2CCOCC2)ccc1OC	7.4	56.0*	-5.9	i
Cc1ccc(-c2ccc(/C=N/N=C3/NC(=O)C(CC(=O)O)S3)o2)c([N+](=O)[O-])c1 (configuration not stated)	9.9	-83.4	36.6	i
COc1ccc2c(CC(=O)Nc3nccs3)coc2c1	-2.6	0.9	-3.5	i
COc1ccccc1N(CC(=O)NCc1ccco1)S(=O)(=O)c1ccc(C)cc1	nt	18.2	87.0*	+
O=C(CSc1nnc(-c2ccco2)c(-c2ccco2)n1)Nc1ccccc1	19.1	16.5	95.5*	+
O=C1/C(=C/c2ccco2)CCc2ccccc21	3.0	0.2	81.3	i
Cc1ccc(-n2c(C)cc(C(=O)CN3CCOCC3)c2C)cc1C	-1.7	-5.5	+	+
CCc1nc2c(OCC(=O)N3CCOCC3)cccn2c1N(C)C(=O)COc1ccccc1	nt	-2.3	nt	nt
CCCC(=O)Nc1ccc(N2CCCCC2)cc1	10.1	-12.8	-9.5	i
O=C(C1CCN(S(=O)(=O)c2cccnc2)CC1)N1CCN(c2cccc(Cl)c2)CC1	86.3*	-9.8	3.4	i
CC(C)CNc1ncnc2c1ncn2[C@H]1CN(CCc2ccccc2)C[C@@H](CO)O1	nt	-1.4	nt	nt
COc1ccc2c(COC(=O)CC3Sc4ccccc4NC3=O)cc(=O)oc2c1 (configuration not stated)	12.1	-29.5	29.0	i
CCN(CC)c1ccc(-c2c(C#N)c(N)nc(OC)c2C#N)cc1	-24.9	-7.6	60.4*	+
O=C(c1ccc(S(=O)(=O)Cc2cc(F)ccc2F)c([N+](=O)[O-])c1)N1CCOCC1	nt	7.3	nt	nt
CCc1nc2ccc(C(=O)NCCc3c[nH]c4ccccc34)cn2c1N(C)CCCc1ccccc1	nt	-12.6	nt	nt
COc1cc(F)ccc1-c1csc(C(C)(NC(C)=O)c2ccccc2)n1 (configuration not stated)	nt	-3.7	nt	nt
CS(=O)(=O)N1N=C(c2ccco2)CC1c1ccco1 (configuration not stated)	nt	-32.2	78.2*	+
CC(=O)C1=C(C)NC(SCC(=O)c2ccc(F)cc2)=C(C#N)C1c1ccco1 (configuration not stated)	3.9	-36.9	26.9	i
CCOc1ccc(C2Nc3cccc4cccc(c34)N2)cc1OC	3.6	-11.0	103.4*	+
CCC(CO)Nc1ccn2nc(-c3cccc(Cl)c3)cc2n1 (configuration not stated)	nt	-6.2	nt	nt
CN(C(=O)COc1ccccc1)c1ccc([N+](=O)[O-])cc1	nt	4.7	nt	nt
Oc1ccc(NC(=S)N=Nc2c(O)[nH]c3ccccc23)cc1	-3.4	51.7*	8.4	i
COc1ccc(-c2coc3c(C(=O)Nc4cc(OC)c(OC)c(OC)c4)cccc23)c(C)c1	nt	-14.3	nt	nt
O=C(Nn1c(O)c(C=C2N=c3ccccc3=N2)sc1=S)c1cccc(Cl)c1	-5.9	-72.1	66.3	+

Source: PubChem
